# Target: Splicing factor 3B subunit 1 (UniProt O75533)
# Experiment: cross-link between two proteins; cross-linking mass spectrometry
# Chain of UniProt O75533 (O75533 whole entry): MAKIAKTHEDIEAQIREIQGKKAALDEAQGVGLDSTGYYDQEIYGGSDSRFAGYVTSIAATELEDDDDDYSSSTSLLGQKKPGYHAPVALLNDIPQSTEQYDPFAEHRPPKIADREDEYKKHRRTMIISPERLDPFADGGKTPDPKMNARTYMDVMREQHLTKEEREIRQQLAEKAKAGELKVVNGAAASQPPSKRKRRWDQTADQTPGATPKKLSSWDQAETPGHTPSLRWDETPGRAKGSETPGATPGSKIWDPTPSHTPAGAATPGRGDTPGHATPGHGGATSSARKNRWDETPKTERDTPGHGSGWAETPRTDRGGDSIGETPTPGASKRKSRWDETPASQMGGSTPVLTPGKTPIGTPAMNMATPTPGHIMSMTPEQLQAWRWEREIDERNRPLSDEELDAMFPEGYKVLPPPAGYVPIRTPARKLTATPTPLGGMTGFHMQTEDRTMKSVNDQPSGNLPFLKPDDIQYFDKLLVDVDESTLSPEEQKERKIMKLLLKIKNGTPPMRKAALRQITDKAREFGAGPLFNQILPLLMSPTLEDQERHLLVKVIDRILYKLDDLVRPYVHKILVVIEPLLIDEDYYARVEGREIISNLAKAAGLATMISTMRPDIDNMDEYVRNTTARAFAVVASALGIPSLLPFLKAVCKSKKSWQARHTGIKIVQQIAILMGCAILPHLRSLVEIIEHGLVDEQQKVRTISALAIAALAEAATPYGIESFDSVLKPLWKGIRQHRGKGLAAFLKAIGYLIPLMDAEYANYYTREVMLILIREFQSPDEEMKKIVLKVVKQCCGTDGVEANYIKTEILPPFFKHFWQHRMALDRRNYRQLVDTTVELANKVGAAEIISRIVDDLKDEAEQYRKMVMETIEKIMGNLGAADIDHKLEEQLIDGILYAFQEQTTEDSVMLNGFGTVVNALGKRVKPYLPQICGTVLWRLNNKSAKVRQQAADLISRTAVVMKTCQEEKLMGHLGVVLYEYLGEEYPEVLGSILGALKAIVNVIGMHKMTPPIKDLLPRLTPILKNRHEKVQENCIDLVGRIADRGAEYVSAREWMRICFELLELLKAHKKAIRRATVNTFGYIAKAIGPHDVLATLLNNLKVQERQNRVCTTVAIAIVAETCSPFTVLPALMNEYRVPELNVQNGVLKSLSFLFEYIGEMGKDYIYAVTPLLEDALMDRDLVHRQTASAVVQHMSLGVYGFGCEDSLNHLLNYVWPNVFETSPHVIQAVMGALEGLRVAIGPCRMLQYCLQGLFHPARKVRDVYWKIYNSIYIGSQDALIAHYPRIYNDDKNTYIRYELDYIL
substance,measurement,value
"17S U2 SnRNP complex component HTATSF1, O43719",listed as a hit,yes

# Reference: publication doi:10.1101/2025.08.08.669391
